# Results from paper PMC7862700, “An all-to-all approach to the identification of sequence-specific readers for epigenetic DNA modifications on cytosine”.
# How the values were obtained:
# Assay in all cases: DAPPL (digital affinity profiling via proximity ligation, sequencing); 10 mM Tris-HCl pH 7.5, 50 mM NaCl, 1 mM DTT, 4% glycerol, room temperature, 30 min; GST-TFs on glutathione beads, 16-mer random dsDNA library, 0.1% formaldehyde crosslink after washing; high values mean tight binding
# Conditions in all cases: protein: recombinant; tags: N-terminal GST; dsDNA, one strand shown
# FLI1 = target: T1, FLI1 (Homo sapiens, UniProt Q01543 1-452)
# T1 sequence: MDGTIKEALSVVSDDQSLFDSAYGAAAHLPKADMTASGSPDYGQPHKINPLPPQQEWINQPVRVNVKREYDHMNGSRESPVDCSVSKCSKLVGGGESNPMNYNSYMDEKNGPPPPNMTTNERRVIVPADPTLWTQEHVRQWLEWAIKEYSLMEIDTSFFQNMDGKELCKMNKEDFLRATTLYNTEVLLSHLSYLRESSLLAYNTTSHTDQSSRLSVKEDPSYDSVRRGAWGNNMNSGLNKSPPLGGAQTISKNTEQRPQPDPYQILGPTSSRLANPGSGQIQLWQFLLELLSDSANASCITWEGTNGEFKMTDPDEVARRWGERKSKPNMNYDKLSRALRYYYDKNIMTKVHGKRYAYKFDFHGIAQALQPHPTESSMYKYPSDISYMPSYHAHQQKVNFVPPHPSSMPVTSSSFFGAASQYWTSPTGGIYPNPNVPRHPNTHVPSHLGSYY
# Summary of the method: (§1)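 Pools were built from human transcription factors expressed in yeast as GST fusions, captured on glutathione beads and DNA-barcoded, along with a tag-only sample. Incubation with 200 nmole of a 16-mer random double-stranded DNA library lasted 30 min at room temperature in Tris/NaCl/DTT/glycerol buffer, and was followed by washing, 0.1% formaldehyde crosslinking, proximity ligation, PCR amplification and Illumina NextSeq500 sequencing. Binding signal is the quotient of each hexamer's read frequency for a factor and its frequency for the tag-only sample.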
# ELK1 = target: T2, ELK1 (Homo sapiens, UniProt P19419 1-428)
# T2 sequence: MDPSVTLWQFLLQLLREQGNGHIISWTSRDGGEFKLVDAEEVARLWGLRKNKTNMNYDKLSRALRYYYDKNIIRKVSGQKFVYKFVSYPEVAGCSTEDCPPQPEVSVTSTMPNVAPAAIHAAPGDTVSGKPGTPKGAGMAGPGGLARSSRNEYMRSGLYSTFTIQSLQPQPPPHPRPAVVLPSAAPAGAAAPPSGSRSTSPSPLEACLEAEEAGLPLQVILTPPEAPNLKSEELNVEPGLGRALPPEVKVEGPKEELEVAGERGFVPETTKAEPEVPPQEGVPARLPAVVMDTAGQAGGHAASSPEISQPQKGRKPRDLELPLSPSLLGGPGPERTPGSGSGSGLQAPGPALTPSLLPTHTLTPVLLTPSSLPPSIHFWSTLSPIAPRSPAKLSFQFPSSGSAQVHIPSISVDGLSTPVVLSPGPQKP
# Summary of the method: as §1
# ERG = target: T3, ERG (Homo sapiens, UniProt P11308 1-479)
# T3 sequence: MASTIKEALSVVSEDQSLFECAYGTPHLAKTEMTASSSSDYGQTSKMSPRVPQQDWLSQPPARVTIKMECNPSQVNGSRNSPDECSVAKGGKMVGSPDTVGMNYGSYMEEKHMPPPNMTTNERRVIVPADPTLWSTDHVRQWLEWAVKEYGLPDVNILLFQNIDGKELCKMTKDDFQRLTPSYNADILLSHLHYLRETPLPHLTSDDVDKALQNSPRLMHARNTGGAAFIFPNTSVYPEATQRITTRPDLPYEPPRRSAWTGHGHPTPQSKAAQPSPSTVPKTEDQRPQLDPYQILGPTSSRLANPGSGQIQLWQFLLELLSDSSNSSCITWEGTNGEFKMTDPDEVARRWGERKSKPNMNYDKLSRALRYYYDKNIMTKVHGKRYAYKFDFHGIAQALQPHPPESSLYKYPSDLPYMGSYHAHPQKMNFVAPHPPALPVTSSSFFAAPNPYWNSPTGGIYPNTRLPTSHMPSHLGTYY
# Summary of the method: as §1
# ELF1 = ELF1 (Homo sapiens, UniProt P32519 1-619)
# Sequence of ELF1 (P32519 whole entry): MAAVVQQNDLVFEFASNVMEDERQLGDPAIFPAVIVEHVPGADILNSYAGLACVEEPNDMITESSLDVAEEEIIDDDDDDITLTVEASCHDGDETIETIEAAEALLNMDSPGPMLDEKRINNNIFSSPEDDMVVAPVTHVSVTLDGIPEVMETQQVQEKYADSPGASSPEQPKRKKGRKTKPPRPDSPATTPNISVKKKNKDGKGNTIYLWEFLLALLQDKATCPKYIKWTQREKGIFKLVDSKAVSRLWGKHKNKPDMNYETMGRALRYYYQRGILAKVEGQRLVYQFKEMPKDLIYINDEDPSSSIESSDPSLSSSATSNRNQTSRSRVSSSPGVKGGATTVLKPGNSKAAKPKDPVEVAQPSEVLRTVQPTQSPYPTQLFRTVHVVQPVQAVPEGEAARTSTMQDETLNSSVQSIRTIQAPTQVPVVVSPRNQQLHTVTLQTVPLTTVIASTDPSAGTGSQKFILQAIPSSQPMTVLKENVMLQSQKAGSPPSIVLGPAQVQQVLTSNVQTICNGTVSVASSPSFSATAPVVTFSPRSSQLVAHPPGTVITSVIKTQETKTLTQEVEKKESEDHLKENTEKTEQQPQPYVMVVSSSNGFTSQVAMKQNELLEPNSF
# Summary of the method: as §1
# SPI1 = SPI1 (Homo sapiens, UniProt P17947 1-270)
# Summary of the method: as §1
# SPIB = SPIB (Homo sapiens, UniProt Q01892 1-262)
# Sequence of SPIB (Q01892 whole entry): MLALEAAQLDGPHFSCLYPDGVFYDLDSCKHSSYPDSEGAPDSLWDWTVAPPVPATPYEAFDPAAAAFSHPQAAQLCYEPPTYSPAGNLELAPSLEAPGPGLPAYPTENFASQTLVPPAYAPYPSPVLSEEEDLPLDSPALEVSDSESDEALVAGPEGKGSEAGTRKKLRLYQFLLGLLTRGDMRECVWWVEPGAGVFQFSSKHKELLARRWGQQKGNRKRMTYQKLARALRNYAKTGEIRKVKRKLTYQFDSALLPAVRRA
# Summary of the method: as §1
# ELK3 = target: T4, ELK3 (Homo sapiens, UniProt P41970 1-407)
# T4 sequence: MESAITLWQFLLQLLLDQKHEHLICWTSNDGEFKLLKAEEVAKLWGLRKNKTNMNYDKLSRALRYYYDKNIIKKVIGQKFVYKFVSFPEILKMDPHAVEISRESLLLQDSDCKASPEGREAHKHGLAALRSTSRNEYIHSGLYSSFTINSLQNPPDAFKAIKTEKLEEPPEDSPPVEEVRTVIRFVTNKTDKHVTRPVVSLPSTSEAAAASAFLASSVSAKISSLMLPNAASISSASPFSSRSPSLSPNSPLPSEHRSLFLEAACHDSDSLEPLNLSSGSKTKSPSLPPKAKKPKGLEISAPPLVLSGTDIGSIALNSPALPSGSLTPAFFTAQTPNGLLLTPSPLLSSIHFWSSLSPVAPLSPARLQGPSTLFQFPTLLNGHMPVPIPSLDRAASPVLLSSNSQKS
# Summary of the method: as §1
# ETV5 = ETV5 (Homo sapiens, UniProt P41161 1-510)
# Sequence of ETV5 (P41161 whole entry): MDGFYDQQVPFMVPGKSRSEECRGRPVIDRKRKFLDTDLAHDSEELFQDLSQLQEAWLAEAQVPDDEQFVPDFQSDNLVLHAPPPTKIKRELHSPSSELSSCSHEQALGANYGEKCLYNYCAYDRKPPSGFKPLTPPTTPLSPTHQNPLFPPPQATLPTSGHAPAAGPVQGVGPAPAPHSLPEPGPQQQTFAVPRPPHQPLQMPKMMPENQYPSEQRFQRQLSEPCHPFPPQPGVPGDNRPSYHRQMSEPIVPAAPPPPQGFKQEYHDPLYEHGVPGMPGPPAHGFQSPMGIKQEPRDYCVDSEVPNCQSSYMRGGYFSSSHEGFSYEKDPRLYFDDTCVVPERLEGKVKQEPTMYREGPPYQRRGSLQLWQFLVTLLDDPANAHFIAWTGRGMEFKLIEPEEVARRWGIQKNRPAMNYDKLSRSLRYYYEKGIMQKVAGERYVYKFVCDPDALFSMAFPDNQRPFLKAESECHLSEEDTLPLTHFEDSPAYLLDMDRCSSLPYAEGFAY
# Summary of the method: as §1
# ETV2 = target: T5, ETV2 (Homo sapiens, UniProt O00321 1-342)
# T5 sequence: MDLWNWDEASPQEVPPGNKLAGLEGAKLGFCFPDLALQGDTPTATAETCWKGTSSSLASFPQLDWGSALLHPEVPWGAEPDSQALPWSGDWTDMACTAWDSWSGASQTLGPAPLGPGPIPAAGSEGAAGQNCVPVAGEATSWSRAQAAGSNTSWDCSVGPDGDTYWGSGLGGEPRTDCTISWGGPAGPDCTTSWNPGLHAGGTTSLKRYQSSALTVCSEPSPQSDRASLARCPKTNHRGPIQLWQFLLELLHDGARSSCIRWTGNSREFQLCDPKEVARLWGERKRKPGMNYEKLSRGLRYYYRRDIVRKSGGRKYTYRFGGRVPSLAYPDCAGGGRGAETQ
# Summary of the method: as §1
# ERF = target: T6, ERF (Homo sapiens, UniProt P50548 1-548)
# T6 sequence: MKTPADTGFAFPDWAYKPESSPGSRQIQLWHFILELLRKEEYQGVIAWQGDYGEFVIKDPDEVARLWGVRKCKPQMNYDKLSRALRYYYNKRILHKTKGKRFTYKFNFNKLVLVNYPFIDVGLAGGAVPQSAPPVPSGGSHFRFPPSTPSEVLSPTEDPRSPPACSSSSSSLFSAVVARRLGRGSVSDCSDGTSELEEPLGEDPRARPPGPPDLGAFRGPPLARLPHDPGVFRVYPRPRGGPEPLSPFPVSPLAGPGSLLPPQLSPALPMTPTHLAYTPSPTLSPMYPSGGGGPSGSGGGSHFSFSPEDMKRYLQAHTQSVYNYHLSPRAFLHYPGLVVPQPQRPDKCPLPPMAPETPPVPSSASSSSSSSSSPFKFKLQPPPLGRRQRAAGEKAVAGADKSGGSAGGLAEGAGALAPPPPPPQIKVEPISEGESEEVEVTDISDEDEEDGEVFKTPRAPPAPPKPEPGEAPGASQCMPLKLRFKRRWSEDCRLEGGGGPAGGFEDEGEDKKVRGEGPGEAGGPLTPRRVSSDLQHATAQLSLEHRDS
# Summary of the method: as §1
# ETV3L = target: T7, ETV3L (Homo sapiens, UniProt Q6ZN32 1-361)
# T7 sequence: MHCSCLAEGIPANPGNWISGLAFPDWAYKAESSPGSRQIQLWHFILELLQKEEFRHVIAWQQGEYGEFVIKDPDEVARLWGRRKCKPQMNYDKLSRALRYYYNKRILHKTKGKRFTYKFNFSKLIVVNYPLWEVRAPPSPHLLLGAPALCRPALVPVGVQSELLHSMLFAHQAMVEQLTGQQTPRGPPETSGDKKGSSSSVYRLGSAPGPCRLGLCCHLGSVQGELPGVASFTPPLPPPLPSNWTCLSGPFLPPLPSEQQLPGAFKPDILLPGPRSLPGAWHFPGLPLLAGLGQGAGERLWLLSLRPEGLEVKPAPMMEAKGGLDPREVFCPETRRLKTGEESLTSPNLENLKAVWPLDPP
# Summary of the method: as §1
# ETS2 = target: T8, ETS2 (Homo sapiens, UniProt P15036 1-469)
# T8 sequence: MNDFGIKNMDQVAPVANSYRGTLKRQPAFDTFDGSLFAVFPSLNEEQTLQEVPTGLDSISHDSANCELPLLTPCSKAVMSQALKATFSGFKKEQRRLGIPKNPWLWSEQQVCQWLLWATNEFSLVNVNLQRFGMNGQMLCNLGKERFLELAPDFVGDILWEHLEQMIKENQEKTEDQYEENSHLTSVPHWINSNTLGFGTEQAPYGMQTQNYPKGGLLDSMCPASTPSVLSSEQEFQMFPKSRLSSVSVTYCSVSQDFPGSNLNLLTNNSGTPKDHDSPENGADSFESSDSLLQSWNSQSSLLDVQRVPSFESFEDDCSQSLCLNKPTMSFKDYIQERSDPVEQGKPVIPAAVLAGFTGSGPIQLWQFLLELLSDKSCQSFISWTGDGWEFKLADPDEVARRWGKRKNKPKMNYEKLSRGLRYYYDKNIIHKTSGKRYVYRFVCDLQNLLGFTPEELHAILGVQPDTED
# Summary of the method: as §1
# ETV7 = target: T9, ETV7 (Homo sapiens, UniProt Q9Y603 1-341)
# T9 sequence: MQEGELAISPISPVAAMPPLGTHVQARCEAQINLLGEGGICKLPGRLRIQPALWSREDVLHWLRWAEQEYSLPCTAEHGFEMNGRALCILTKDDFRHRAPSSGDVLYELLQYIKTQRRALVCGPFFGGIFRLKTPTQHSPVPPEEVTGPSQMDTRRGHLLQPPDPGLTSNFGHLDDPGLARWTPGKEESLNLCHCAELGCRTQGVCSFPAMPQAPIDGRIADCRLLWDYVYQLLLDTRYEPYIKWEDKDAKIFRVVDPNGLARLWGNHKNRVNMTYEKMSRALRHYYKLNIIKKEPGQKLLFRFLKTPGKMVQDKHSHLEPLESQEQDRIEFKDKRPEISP
# Summary of the method: as §1
# ETV3 = target: T10, ETV3 (Homo sapiens, UniProt P41162-2 1-143)
# T10 sequence: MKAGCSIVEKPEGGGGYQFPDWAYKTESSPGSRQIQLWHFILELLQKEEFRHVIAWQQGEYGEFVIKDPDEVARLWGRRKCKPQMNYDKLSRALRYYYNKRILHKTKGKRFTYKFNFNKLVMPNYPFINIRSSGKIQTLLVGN
# Summary of the method: as §1
sequence,measurement,setting,value
GTTGCG,binding signal,FLI1,"1 fold enrichment (6-mer frequency, TF over GST control)"
same,binding signal,ELK1,"1.04 fold enrichment (6-mer frequency, TF over GST control)"
same,binding signal,ERG,"1.09 fold enrichment (6-mer frequency, TF over GST control)"
same,binding signal,ELF1,"1.02 fold enrichment (6-mer frequency, TF over GST control)"
same,binding signal,SPI1,"1.02 fold enrichment (6-mer frequency, TF over GST control)"
same,binding signal,SPIB,"1.15 fold enrichment (6-mer frequency, TF over GST control)"
same,binding signal,ELK3,"1.01 fold enrichment (6-mer frequency, TF over GST control)"
same,binding signal,ETV5,"1.07 fold enrichment (6-mer frequency, TF over GST control)"
same,binding signal,ETV2,"1.03 fold enrichment (6-mer frequency, TF over GST control)"
same,binding signal,ERF,"1.14 fold enrichment (6-mer frequency, TF over GST control)"
same,binding signal,ETV3L,"1.06 fold enrichment (6-mer frequency, TF over GST control)"
same,binding signal,ETS2,"1.07 fold enrichment (6-mer frequency, TF over GST control)"
same,binding signal,ETV7,"1.04 fold enrichment (6-mer frequency, TF over GST control)"
same,binding signal,ETV3,"1.07 fold enrichment (6-mer frequency, TF over GST control)"
